Compound activity (PubChem)
In the library only some 6.2% were active in any assay of this set; here they are far more common.
FMDV inh: blocks foot and mouth disease virus | Potency, µM (series often up to 57.9 µM), for inactives: top-dose activity change, negative = inhibition, most hits filed as inhibitors | AID 1159524 | hit rate 1.2% among 410,000 | FMDV antiviral cell-based qHTS; calls by dose curve; tested in HEK293T cells; also: read-out not given here; potency is read from the fitted curve at half-maximal effect; nearly all actives have a fitted effect of over 45% in size
Lassa entry inh: Lassa virus entry inhibition; Lassa virus pseudotype entry inhibition, cell reporter; Potency, µM (doses to about 37.9 µM), for inactives: at the highest dose activity change, negative = inhibition, actives largely listed as inhibitors; hit rate 1.2% among 300,000; calls by dose curve; tested in HEK293 cells; also: potency is read from the fitted curve at half-maximal effect; nearly all actives have a fitted effect of over 50% in size
MARV entry inh: Marburg virus entry inhibition; Marburg virus pseudotyped entry inhibition, cell reporter; hit rate 1.8% among 300,000; Potency, µM (titrated, usually from 37.8 µM), without a hit: at the top dose activity change, negative = inhibition, usual class: inhibitors; AID 540276; calls by dose curve; tested in HEK293 cells; also: potency is read from the fitted curve at half-maximal effect
HCMV antiviral: blocks human cytomegalovirus replication; hit rate 4.5% among 410,000; HFF cells, HCMV-luciferase reporter, 72 h; active compounds read low; activity change, negative = inhibition, % at 57.5 µM; in the data active = activity change below about -60%; inconclusive = no clear call, values can overlap the other calls; inactive = above about -39%
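Two compound doses tested in HFFs infected with HCMV-luciferase, MOI 1 PFU/cell, 72 h at 37C. Lysate luminescence read with OneGlo; data normalized against buffer-only and 10uM Salinomycin inhibitor controls.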
Numbers without * were called inactive; ? = inconclusive; / = no result given; [ ] = dose if it differs, or a comment. % is scaled to controls: 0 for no effect and ±100 for the full control effect.

SMILES	FMDV inh	Lassa entry inh	MARV entry inh	HCMV antiviral
COc1ccc(Nc2nc(N3CCCCC3)c3ccccc3n2)cc1	25µM*	?	?	-64*
CCN(CC(=O)Nc1c(C(=O)OC)[nH]c2ccccc12)c1ccc2c(c1)OCO2	-28%	-9%	6.5µM*	1
O=C(Nc1ccc(N2CCOCC2)cc1)c1cn2ccccc2n1	-77%	7.9µM*	?	15
N#CC1C=Cc2c(ccc3ccccc23)N1C(=O)c1ccccc1 (configuration not stated)	?	?	?	-83*
COc1cccc(N(CC(=O)Nc2cccnc2)S(C)(=O)=O)c1	2%	2%[46.1 µM]	?	-103*
CCc1nnc(NC(=O)c2nc(S(=O)(=O)Cc3ccccc3)ncc2Cl)s1	-69%	?	?	-101*
Cc1cc(S(=O)(=O)N2CCOCC2)ccc1OCC(=O)Nc1ccccc1F	9%	-11%	-4%[46.1 µM]	-32
O=C(NCc1ccc(F)cc1)C(c1ccccc1)c1ccccc1	-7%	/	/	-11
O=C(CN1CCN(c2ccccc2)CC1)Nc1ccccc1Cl	-20%	/	/	-33
C[C@H]1[C@@H](NS(=O)(=O)c2ccc3ccccc3c2)CC[C@@]23CCCN2C(=O)CCC[C@@H]13	/	/	/	-21
Cc1ccc(CC2CC(=O)N(c3cc(C)on3)C2=O)cc1 (configuration not stated)	-3%	/	/	2
COC(=O)c1ccc(NC(C(=O)OC)C(C)C)c([N+](=O)[O-])c1 (configuration not stated)	0%	12%	-13%	-22
Nc1nc(N)c2[nH]cnc2n1	-17%	/	/	/
Cc1c(/C(O)=C2/C(=O)C(=O)N(Cc3cccnc3)C2c2ccccn2)cnn1-c1ccccc1 (configuration not stated)	4µM*	-13%	?	-76*
Cc1cc2ccccn2c1C(=O)c1ccc(NN)c([N+](=O)[O-])c1	4%	?	8.9µM*	?
Cc1cccc(NC(=O)CSc2nnc(C3CC3)n2CC2CCCO2)c1 (configuration not stated)	9%	?	-29%[46.1 µM]	-29
O=C(CSC1=Nc2ccccc2C2=NC(Cc3c[nH]c4ccccc34)C(=O)N12)NC1CCCCC1 (configuration not stated)	12%	?	-5%	29
CCOc1cccc(C(=O)Nc2nnc(-c3ccco3)s2)c1	-38%	?	4µM*	55
COc1ccc(CNC(=O)Nc2nc(C(N)Cc3ccc(F)cc3)cs2)cc1 (configuration not stated)	-19%	/	/	-2
C=C(C)CSc1nc2sc3c(c2c(=O)n1CCCC)CCCC3	-29%	-16%[46.1 µM]	/	20
O=C(Nc1ccccc1)Nc1ccc(Cl)c(S(=O)(=O)N2CCOCC2)c1	?	-21%[46.1 µM]	?	-62*
NS(=O)(=O)c1ccc(NC2=CC(c3ccc([N+](=O)[O-])cc3)N(c3ccc(S(N)(=O)=O)cc3)C2=O)cc1 (configuration not stated)	-17%	/	/	?
COCCn1c(=N)c(C(=O)NCCc2ccc(OC)cc2)cc2c(=O)n3cccc(C)c3nc21	?	-13%	-10%	29
Oc1ccc(N2CCN(Cc3ccc(OCCCN4CCCCC4)cc3)CC2)cc1	27%	7%[46.1 µM]	13µM*	-4
Cc1c2ccncc2cc2c1[nH]c1ccccc12	4%	-29%[46.1 µM]	?	?
SMILES	FMDV inh	Lassa entry inh	MARV entry inh	HCMV antiviral
CC(C)CCN(C(=O)c1csnn1)C(C(=O)NC1CCCC1)c1ccc(F)cc1 (configuration not stated)	16%	?	?	21
Cc1ccc(-c2nc(C(=O)Nc3cccc(C#N)c3)c3n2CCCCC3)cc1	-28%	1%[46.1 µM]	/	-7
CN(CC(O)CN1CCOCC1)S(=O)(=O)O (configuration not stated)	-9%	17%	0%[46.1 µM]	0
COC(=O)c1ccc(C(=O)OC)c(NC(=O)CN2CCN(c3ccccc3)CC2)c1	-13%	?	9.2µM*	-15
O=C(NCc1cc(C(F)(F)F)ccc1Cl)c1cccc2c1C(=O)c1ccc(N3CCC(N4CCCCC4)CC3)cc1S2(=O)=O	0%	/	/	-101*
Cc1ccccc1C(=O)N(Cc1nc(-c2ccc(Cl)cc2)no1)C(C)C	?	?	-27%[46.1 µM]	?
CCN(CC)CCCN(c1ccccc1)C1Cc2ccccc2C1	/	?	6.5µM*	-12
Cc1ccc(/C=N/NC(=O)c2n[nH]c3c2CCCC3)cc1	50%	?	?	-75*
COc1ccc(C)cc1NC(=O)CCc1c(C)nn(-c2ccc(N3CCCCC3)nn2)c1C	-14%	-28%[46.1 µM]	/	33
COc1cccc(NC(=O)CSc2nnc(-c3cc(C)n(-c4ccccc4)c3C)o2)c1	13µM*	14%	?	/
c1ccc(C[C@H]2COc3c4ccccc4nn32)cc1	48%	/	/	26
OC(c1cc(-c2ccc(C(F)(F)F)cc2)nc(C(F)(F)F)c1)C1CCCCN1 (configuration not stated)	?	/	/	-102*
COC(=O)c1sc2nc(C)cc(C)c2c1N	35%	21%[46.1 µM]	?	-18
C(=N\N1CCN(C2c3ccccc3-c3ccccc32)CC1)/c1ccncc1	0%	-19%	-24%	-8
CCC(c1nnnn1C1CCCC1)N(Cc1cccs1)Cc1cc2cc(C)ccc2[nH]c1=O (configuration not stated)	0%	?	?	?
Cc1nnc(NC(=O)c2ccc(-c3ccc(Cl)cc3)o2)s1	6%	?	-7%	4
C[C@H]1C=CCC(=O)N[C@@H](c2ccccc2)[C@@H](C)C=CCC(=O)N[C@@H]1c1ccccc1	/	-13%[14.3 µM]	?	/
CCn1cc(CNC(=O)c2cc(COc3ccc(F)cc3Cl)on2)cn1	-25%	?	15µM*	?
Nc1ccc(N=Nc2ccccc2)c(N)n1	13%	?	-7%	-102*
CC(C(=O)OCc1nnc(-c2ccccc2)o1)N1C(=O)c2ccccc2C1=O (configuration not stated)	22%	?	-3%	47
Cc1cc(Br)cn2c(Cc3ccsc3)c(-c3ccco3)nc12	35µM*	/	/	57
O=C(NN=Cc1cc(=O)[nH]c(=O)[nH]1)c1ccncc1	-16%	15%	13%	-68*
CC(C)C1CC(CCNCc2ccc3c(c2)OCO3)(c2ccccc2)CCO1 (configuration not stated)	20%	?	10µM*	-29
Cc1ccc(/C=C2\SC(=S)N(CCC(=O)N3CCCCC3)C2=O)cc1	5%	10%	-4%[46.1 µM]	6
O=C(Nc1cccc(C(F)(F)F)c1)c1csc(-c2ccncc2)n1	100µM*	?	?	?
SMILES	FMDV inh	Lassa entry inh	MARV entry inh	HCMV antiviral
Cn1ccc2c(N3c4ccccc4CCc4ccccc43)cc3c(c21)C1CCC3C1 (configuration not stated)	-26%	-1%[46.1 µM]	/	-93*
O=Cc1c[nH]c2ccc(NC(=O)OCc3ccccc3)cc12	3%	?	13µM*	-27
CCOc1ccc(N2C(=O)C3=C(C(c4ccc(Cl)cc4)=NCCN3)C2c2cccnc2)cc1 (configuration not stated)	-3%	?	11µM*	-31
Cc1ccc(S(=O)(=O)Nc2cc(=O)[nH]c(SCc3ccccc3Cl)n2)cc1	?	?	?	-66*
COc1ccccc1-n1c(-c2ccc(C)cc2)nc2ccccc2c1=O	12%	-18%[46.1 µM]	?	-11
Cc1ccc(C(=O)NCc2ccc(N3CCN(C(=O)OC(C)(C)C)CC3)cc2)cc1	?	5%	2%	-34
CN(C)/C=C/C(=O)c1ccc(N2CCN(c3ncc(C(F)(F)F)cc3Cl)CC2)cc1	25µM*	?	?	-108*
Cc1cc(C)nc(SCc2ccc(C(=O)N/N=C/c3ccc(C(=O)O)cc3)cc2)n1	-4%	9%	8%[46.1 µM]	16
